Several values for one entry are separate records, joined by “and”; a condition that tells them apart may be missing. Equal entries are not always repeated. Compounds without any hit were thinned out: in the full panel of roughly 83,000, 20% have a hit.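 Testing used 96-well plates and a 48-hour single-concentration exposure. Example: -40 means 40% of the starting cells died.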
Legend:
Experiment in all cases: NCI-60 one-dose screen, 48 h (100 = growth as untreated, 0 = no growth, -100 = all killed)
Details in all cases: 10 µM unless noted; active = growth percent below 10; inactive = the rest
[1] = test system: NCI-H23 lung
[2] = test system: NCI-H226 lung
[3] = test system: NCI-H322M lung
[4] = test system: HOP-62 NSCLC
[5] = test system: NCI-H460 lung
[6] = test system: HOP-92 NSCLC
[7] = test system: NCI-H522 lung
[8] = test system: A549/ATCC NSCLC
[9] = test system: 786-0 renal
[10] = test system: COLO 205 colon

Measured: growth

CC(=O)C[n+]1ccccc1Sc1ccc(Cl)cc1
inactive: [1] 100% | [2] 91.1% | [3] 99.6% | [4] 107% | [5] 77% | [6] 98.8% | [7] 108% | [8] 84.6% | [9] 82.6% | [10] 109%

Nc1ccc(O)c(C(=O)O)c1
inactive: [1] 92.7% and 105% and 94.2% | [2] 95.4% and 92.4% and 116% | [3] 131% and 106% and 99.2% | [4] 92.5% and 103% and 90.9% | [5] 103% and 101% and 116% | [6] 104% and 105% | [7] 102% and 101% | [8] 105% and 97% | [9] 98.9% and 101% and 94.7% | [10] 107% and 134%

O=COCCCc1ccccc1
inactive: [1] 109% | [2] 95.4% | [3] 104% | [4] 86.4% | [5] 107% | [6] 84.9% | [7] 80.5% | [8] 83.7% | [9] 105% | [10] 106%

CCc1ccccc1-n1[nH]c(C)c(C=N)c1=O
inactive: [1] 102% | [2] 89% | [3] 106% | [4] 135% | [5] 109% | [6] 98.6% | [7] 102% | [8] 126% | [9] 112% | [10] 120%

CC(C)(C)OC(=O)NCCc1ccc(N)cc1
inactive: [1] 104% | [2] 94.9% | [3] 103% | [4] 96.1% | [5] 97.4% | [6] 88.4% | [7] 83.5% | [8] 91% | [9] 100% | [10] 110%

OCCS
inactive: [1] 93.7% | [2] 98.8% | [3] 101% | [4] 97.3% | [5] 106% | [6] 95.2% | [7] 102% | [8] 95.1% | [9] 94.2% | [10] 107%

N=c1sc2ccccc2n1CC(=O)O
inactive: [1] 108% | [2] 98.1% | [3] 103% | [4] 88.8% | [5] 109% | [6] 82.1% | [7] 87.1% | [8] 83.7% | [9] 101% | [10] 106%

CCN(CC)CCNC(=O)c1ccc(NCN2C(=O)NC(c3ccccc3)(c3ccccc3)C2=O)cc1
inactive: [1] 97.1% and 103% | [2] 95.6% and 100% | [3] 112% and 106% | [4] 116% and 99.7% | [5] 101% and 114% | [6] 86.2% and 105% | [7] 108% and 106% | [8] 95.3% and 107% | [9] 101% and 115% | [10] 124% and 103%

COC(=O)c1nc(=S)[nH]c(C(=O)OC)c1C(=O)c1ccccc1
inactive: [1] 101% | [2] 90.2% | [3] 106% | [4] 113% | [5] 114% | [6] 92% | [7] 103% | [8] 112% | [9] 120% | [10] 119%

O=C(O)c1cccc(Br)c1
inactive: [1] 111% and 102% | [2] 98.5% | [3] 96.4% and 95.8% | [4] 95.5% and 100% | [5] 115% and 105% | [6] 101% and 102% | [7] 103% and 85.5% | [8] 98.8% and 87% | [9] 96.4% and 96.8% | [10] 115%

CN(C)C(=N)N=C(N)N
inactive: [1] 100% and 120% | [2] 110% and 133% | [3] 107% and 154% | [4] 95.5% and 99.5% | [5] 113% and 125% | [6] 114% and 122% | [7] 64.1% and 166% | [8] 99.8% and 118% | [9] 103% and 101% | [10] 135%

O=C(c1ccccc1)C1(Br)CCCCC1
inactive: [1] 98% | [2] 87.5% | [3] 93.4% | [4] 96% | [5] 105% | [6] 88.1% | [7] 95.6% | [8] 96.8% | [9] 91.5% | [10] 129%

CCCC(=O)OCC(COC(=O)CCC)OC(=O)CCC
inactive: [1] 104% | [2] 94.5% | [3] 93.9% | [4] 98.6% | [5] 101% | [6] 87.3% | [7] 99.1% | [8] 94.9% | [9] 102% | [10] 111%
